Measurements taken from the supplement of paper PMC11732987, “Enantioselective OTUD7B fragment discovery through chemoproteomics screening and high-throughput optimisation” (Communications Chemistry, 2025).

Columns and labels:
Assay in all cases: log2 ratio of Biotin-Ahx-Ub-VS probe labelling (fragment/DMSO); higher = less target engagement (more negative = stronger competition), active = hit call of the paper (q ≤ 0.05, log2 ratio ≤ -1)
Details in all cases: compound concentration: 200 uM; treatment time: 3 h
OTUD6B = target: T1, OTUD6B (UniProt Q8N6M0)
T1 sequence (whole entry): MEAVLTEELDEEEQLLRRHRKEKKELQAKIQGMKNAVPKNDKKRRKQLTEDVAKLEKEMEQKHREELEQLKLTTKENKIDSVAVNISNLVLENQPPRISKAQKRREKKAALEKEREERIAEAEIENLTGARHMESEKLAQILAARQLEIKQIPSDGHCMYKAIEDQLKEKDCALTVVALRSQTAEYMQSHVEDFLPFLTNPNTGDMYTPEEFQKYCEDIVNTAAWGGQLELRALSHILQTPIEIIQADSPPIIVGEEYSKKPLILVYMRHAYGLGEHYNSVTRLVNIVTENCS
Procedure, shortened: (§1)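 Using Biotin-Ahx-Ub-VS at 0.5 µM final for 1 h, DUBs were labelled in HEK293T lysate (495 µg per sample) that had first been treated in triplicate with fragment at 200 µM or vehicle for 3 h. NeutrAvidin enrichment, LysC and trypsin digestion and diaPASEF LC-MS/MS followed. Spectronaut label-free quantities were global-median-normalised. Values are average log2 fragment/vehicle ratios by unpaired t-test, using proteins with ≥2 unique peptides.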

OTUD7B = target: T2, OTUD7B (UniProt Q6GQQ9)
T2 sequence (whole entry): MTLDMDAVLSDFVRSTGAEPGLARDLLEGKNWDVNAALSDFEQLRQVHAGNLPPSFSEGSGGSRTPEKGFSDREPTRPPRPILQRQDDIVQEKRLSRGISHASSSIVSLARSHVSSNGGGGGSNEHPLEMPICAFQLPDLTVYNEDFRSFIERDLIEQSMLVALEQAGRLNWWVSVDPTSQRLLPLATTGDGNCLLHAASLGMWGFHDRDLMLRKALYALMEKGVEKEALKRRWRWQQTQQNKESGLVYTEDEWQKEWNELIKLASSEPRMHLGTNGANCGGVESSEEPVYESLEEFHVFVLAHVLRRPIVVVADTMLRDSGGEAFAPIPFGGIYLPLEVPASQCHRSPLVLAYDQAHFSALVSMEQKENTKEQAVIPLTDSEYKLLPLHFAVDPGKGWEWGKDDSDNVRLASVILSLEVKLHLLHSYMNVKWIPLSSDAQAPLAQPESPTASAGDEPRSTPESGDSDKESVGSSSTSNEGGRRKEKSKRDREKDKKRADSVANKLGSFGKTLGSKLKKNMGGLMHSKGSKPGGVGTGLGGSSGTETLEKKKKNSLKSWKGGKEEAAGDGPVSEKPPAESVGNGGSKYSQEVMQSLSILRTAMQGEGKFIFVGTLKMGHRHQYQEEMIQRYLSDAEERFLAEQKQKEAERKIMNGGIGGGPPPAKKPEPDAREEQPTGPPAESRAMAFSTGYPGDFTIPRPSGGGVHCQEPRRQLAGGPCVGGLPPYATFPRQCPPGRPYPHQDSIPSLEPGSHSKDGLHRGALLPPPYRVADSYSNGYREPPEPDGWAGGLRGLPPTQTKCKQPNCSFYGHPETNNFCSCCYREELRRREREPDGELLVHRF
Procedure, shortened: as §1

PRPF8 = PRPF8 (UniProt Q6P2Q9)
Procedure, shortened: as §1

PSMD7 = target: T3, PSMD7 (UniProt P51665)
T3 sequence (whole entry): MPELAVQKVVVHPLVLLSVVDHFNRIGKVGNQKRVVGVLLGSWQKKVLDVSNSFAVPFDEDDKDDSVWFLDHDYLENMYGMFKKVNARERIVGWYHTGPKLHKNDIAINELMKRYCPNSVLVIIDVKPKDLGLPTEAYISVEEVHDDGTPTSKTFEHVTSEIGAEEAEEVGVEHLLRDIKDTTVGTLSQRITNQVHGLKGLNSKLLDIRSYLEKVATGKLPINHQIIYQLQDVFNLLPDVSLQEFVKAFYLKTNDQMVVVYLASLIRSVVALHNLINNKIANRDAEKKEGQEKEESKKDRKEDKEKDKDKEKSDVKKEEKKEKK
Procedure, shortened: as §1

UCHL1 = UCHL1 (UniProt P09936)
Procedure, shortened: as §1

UCHL3 = target: T4, UCHL3 (UniProt P15374)
T4 sequence (whole entry): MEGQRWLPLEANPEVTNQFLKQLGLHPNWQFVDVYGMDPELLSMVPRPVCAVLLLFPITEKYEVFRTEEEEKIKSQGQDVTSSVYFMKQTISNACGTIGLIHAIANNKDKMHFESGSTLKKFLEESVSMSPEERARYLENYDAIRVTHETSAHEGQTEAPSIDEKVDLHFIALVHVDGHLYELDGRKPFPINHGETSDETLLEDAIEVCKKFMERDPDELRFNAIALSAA
Procedure, shortened: as §1

UCHL5 = target: T5, UCHL5 (UniProt Q9Y5K5)
T5 sequence (whole entry): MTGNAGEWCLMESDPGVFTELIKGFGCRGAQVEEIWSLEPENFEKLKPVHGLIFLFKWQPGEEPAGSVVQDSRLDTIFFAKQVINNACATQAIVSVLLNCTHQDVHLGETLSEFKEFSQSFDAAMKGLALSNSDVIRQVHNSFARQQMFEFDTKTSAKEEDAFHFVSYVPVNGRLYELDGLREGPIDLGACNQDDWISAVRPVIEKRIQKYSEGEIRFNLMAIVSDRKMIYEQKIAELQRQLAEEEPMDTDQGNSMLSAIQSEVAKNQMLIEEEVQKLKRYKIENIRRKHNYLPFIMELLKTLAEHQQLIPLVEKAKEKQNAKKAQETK
Procedure, shortened: as §1

USP10 = USP10 (UniProt Q14694)
Procedure, shortened: as §1

USP15 = target: T6, USP15 (UniProt Q9Y4E8)
T6 sequence (whole entry): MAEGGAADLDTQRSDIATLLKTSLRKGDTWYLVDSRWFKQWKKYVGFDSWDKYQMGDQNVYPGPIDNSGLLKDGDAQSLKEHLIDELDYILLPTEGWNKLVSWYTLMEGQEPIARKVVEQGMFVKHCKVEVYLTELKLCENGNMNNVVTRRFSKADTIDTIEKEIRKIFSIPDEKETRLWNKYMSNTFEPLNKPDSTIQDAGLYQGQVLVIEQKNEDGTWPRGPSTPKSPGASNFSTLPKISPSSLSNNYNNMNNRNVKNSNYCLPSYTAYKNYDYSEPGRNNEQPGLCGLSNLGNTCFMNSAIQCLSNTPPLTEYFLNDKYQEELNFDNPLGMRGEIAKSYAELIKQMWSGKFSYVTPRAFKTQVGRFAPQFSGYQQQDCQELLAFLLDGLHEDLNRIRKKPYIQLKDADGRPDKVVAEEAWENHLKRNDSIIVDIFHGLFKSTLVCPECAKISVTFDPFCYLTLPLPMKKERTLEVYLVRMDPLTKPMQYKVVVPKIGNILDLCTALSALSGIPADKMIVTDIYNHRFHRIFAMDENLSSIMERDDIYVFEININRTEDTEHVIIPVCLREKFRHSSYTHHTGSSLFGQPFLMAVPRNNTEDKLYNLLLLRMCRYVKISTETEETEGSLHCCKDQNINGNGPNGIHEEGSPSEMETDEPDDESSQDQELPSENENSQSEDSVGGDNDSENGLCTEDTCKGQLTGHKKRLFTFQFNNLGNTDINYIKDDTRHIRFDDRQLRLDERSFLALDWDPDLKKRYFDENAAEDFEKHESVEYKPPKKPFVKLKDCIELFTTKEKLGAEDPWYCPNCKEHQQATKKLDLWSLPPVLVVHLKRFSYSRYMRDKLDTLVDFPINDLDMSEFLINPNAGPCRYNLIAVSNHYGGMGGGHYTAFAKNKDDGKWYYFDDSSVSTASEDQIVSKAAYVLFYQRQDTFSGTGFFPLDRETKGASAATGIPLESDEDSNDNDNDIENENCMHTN
Procedure, shortened: as §1

USP16 = USP16 (UniProt Q9Y5T5)
Procedure, shortened: as §1

Measured: log2 ratio of Biotin-Ahx-Ub-VS probe labelling

Sequence of USP10 (Q14694 whole entry): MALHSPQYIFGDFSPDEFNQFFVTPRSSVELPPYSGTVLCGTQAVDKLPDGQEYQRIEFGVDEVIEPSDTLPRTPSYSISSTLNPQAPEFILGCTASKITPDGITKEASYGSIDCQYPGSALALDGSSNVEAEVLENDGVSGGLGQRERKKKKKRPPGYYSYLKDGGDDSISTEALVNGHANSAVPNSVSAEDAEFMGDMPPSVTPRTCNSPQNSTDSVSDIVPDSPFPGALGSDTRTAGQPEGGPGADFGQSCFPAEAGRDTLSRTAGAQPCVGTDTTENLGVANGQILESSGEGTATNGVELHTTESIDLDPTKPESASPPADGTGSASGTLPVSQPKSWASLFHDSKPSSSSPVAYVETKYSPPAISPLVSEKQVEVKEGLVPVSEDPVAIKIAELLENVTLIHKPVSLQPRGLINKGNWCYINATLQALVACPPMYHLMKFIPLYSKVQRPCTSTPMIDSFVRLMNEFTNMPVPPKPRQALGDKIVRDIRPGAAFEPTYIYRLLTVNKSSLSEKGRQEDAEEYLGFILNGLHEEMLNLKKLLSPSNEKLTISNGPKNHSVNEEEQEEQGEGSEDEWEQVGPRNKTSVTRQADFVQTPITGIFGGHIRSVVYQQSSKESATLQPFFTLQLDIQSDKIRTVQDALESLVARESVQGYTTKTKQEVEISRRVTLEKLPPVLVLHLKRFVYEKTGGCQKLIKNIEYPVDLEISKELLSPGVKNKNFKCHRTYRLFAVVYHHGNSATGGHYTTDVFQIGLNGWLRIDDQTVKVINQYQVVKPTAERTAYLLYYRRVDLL
Sequence of UCHL1 (P09936 whole entry, looked up): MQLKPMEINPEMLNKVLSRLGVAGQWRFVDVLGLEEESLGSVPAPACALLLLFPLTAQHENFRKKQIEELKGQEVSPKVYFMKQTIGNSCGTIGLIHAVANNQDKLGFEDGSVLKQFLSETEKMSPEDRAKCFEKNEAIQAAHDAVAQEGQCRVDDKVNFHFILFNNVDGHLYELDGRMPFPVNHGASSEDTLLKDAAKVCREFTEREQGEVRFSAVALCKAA
Sequence of USP16 (Q9Y5T5 whole entry, looked up): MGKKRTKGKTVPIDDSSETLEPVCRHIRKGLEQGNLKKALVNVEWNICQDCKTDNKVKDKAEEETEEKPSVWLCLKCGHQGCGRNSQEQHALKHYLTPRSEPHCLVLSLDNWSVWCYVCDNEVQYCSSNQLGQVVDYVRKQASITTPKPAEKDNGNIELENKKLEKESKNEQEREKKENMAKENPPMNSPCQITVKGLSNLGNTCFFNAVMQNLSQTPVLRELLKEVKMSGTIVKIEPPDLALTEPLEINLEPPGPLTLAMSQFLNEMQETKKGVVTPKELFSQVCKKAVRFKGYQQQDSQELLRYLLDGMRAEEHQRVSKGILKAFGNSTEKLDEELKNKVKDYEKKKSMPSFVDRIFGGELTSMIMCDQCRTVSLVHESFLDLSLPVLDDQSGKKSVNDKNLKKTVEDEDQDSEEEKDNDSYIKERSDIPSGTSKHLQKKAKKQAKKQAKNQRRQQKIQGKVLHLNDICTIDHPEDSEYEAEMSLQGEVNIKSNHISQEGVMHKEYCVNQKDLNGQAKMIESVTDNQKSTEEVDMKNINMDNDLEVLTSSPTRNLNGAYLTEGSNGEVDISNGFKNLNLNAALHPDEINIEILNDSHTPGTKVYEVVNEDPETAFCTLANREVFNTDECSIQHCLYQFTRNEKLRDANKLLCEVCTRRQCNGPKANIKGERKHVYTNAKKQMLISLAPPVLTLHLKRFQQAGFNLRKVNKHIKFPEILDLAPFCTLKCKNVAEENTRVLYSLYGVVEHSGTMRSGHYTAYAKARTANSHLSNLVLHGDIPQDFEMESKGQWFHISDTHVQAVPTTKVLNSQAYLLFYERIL

O=C(CCl)NC1CCN(C(=O)C2CCCCC2)CC1
inactive: OTUD6B 0.191 | OTUD7B -0.643 | PRPF8 0.0534 | PSMD7 -0.106 | UCHL1 -0.513 | UCHL3 0.338 | UCHL5 0.125 | USP10 -0.0591 | USP15 -0.0587 | USP16 -0.0778
